Source: the supplement of paper PMC6555819

Columns and labels:
Assay in all cases: PBM binding z-score (relative to random genomic background probes); higher = stronger binding; sequences stand for … in GC…GCGATTGACAGCGTAGAATGAAGG
[1] = tested on: FXR:RXRa (NR concentration 270 nM, RXRa partner concentration 90 nM)
Summary of the method: (§1)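 Binding z-scores take random background probes as their reference. They come from custom Agilent 4×180K protein-binding microarrays incubated 1 h with ligand-free nuclear receptor dimers, with antibodies against each partner (one per run) detecting binding. Scanned fluorescence was regression-normalized.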

[2] = tested on: LXRa:RXRa (NR concentration 270 nM, RXRa partner concentration 90 nM)
Summary of the method: as §1

[3] = tested on: LXRa homodimer (NR concentration 270 nM)
Summary of the method: as §1

[4] = tested on: LXRb:RXRa (NR concentration 270 nM, RXRa partner concentration 90 nM)
Summary of the method: as §1

[5] = tested on: LXRb homodimer (NR concentration 270 nM)
Summary of the method: as §1

[6] = tested on: PPARa:RXRa (NR concentration 270 nM, RXRa partner concentration 90 nM)
Summary of the method: as §1

[7] = tested on: PPARg:RXRa (NR concentration 180 nM, RXRa partner concentration 90 nM)
Summary of the method: as §1

[8] = tested on: PPARg:RXRa 270nM:90nM, anti-RXR (NR concentration 270 nM, RXRa partner concentration 90 nM)
Summary of the method: as §1

[9] = tested on: PPARg:RXRa 30nM:10nM, anti-RXR (NR concentration 30 nM, RXRa partner concentration 10 nM)
Summary of the method: as §1

[10] = tested on: PPARg:RXRa 90nM:30nM, anti-RXR (NR concentration 90 nM, RXRa partner concentration 30 nM)
Summary of the method: as §1

[11] = tested on: PPARg:RXRa DBDmut IVT, anti-RXR (DBD mutation: RXRa K156A/R161A, NR concentration 270 nM, RXRa partner concentration 90 nM)
Summary of the method: as §1

[12] = tested on: PPARg:RXRa IVT, anti-PPARg (NR concentration 270 nM, RXRa partner concentration 90 nM)
Summary of the method: as §1

[13] = tested on: PPARg DBDmut:RXRa IVT, anti-PPARg (DBD mutation: PPARg1 K132A/R137A, NR concentration 270 nM, RXRa partner concentration 90 nM)
Summary of the method: as §1

[14] = tested on: PPARg DBDmut IVT, anti-PPARg (DBD mutation: PPARg1 K132A/R137A, NR concentration 270 nM)
Summary of the method: as §1

[15] = tested on: PPARg homodimer (NR concentration 180 nM)
Summary of the method: as §1

[16] = tested on: PXR:RXRa (NR concentration 270 nM, RXRa partner concentration 90 nM)
Summary of the method: as §1

[17] = tested on: PXR homodimer (NR concentration 270 nM)
Summary of the method: as §1

[18] = tested on: RARa:RXR (NR concentration 270 nM, RXRa partner concentration 90 nM)
Summary of the method: as §1

[19] = tested on: RARa homodimer (NR concentration 270 nM)
Summary of the method: as §1

[20] = tested on: RARb:RXRa (NR concentration 270 nM, RXRa partner concentration 90 nM)
Summary of the method: as §1

| Sequence | PBM binding z-score [1] | PBM binding z-score [2] | PBM binding z-score [3] | PBM binding z-score [4] | PBM binding z-score [5] | PBM binding z-score [6] | PBM binding z-score [7] | PBM binding z-score [8] | PBM binding z-score [9] | PBM binding z-score [10] | PBM binding z-score [11] | PBM binding z-score [12] | PBM binding z-score [13] | PBM binding z-score [14] | PBM binding z-score [15] | PBM binding z-score [16] | PBM binding z-score [17] | PBM binding z-score [18] | PBM binding z-score [19] | PBM binding z-score [20] |
| --- | --- | --- | --- | --- | --- | --- | --- | --- | --- | --- | --- | --- | --- | --- | --- | --- | --- | --- | --- | --- |
| TCGAGTAGGTTACCAATGGTGCATTCAGCTTTCT | -0.236 | 1.22 | -0.491 | 0.425 | -1.1 | 0.801 | 0.0197 | 1.1 | 0.784 | 1.06 | 3.28 | 2.62 | -0.362 | -0.313 | -0.186 | -0.18 | -0.657 | 0.145 | -1.04 | 0.684 |
| AATACAGGGTCACTAGGCCACAGTAGGTACGAAT | 6.38 | 4.76 | 1.17 | 4.02 | 1.04 | 6.17 | 8.82 | 7.43 | 4.24 | 6.72 | 4.65 | 6.73 | 4.31 | 2.11 | 3.96 | 3.36 | 0.57 | 4.14 | 1.37 | 4.27 |
| GCTAGTTGGTCAGTAAAAGGGCACACACCGGTCG | 0.16 | 0.257 | 0.266 | 0.266 | -0.104 | 0.841 | 0.709 | 1.04 | 0.0544 | 0.502 | 0.062 | 0.821 | 0.0138 | -0.25 | 1.05 | 0.368 | 0.0129 | 0.889 | 0.252 | 1.72 |
| GCTAGTTGGTCAGTAAAAGGTCACTCACCGGTCG | 2.88 | 3.91 | 4.1 | 3.49 | 0.861 | 3.87 | 1.93 | 4.19 | 1.77 | 3.49 | 1.28 | 2.47 | -0.335 | 0.0493 | 3.31 | 4.53 | 0.779 | 5.19 | 1.56 | 4.12 |
| CGAACTAGGTCATCCAGGACAGCGAATACATTGA | 4.51 | 2.55 | 0.58 | 2.07 | -0.199 | 4.82 | 7.57 | 6.41 | 4.29 | 5.78 | 8.26 | 8.15 | 1.97 | 1.48 | 1.78 | 1.78 | 1.09 | 2.33 | -0.0811 | 3.81 |
| TCAAATAGGTAAAAGGTGAAAGTCGGTGTGGTAA | 2.23 | 1.93 | 0.419 | 2.06 | -0.106 | 5.45 | 8.26 | 8.33 | 8.45 | 9.13 | 4.66 | 4.53 | 0.779 | 0.749 | 2.29 | 1.91 | 0.411 | 3.31 | 1.82 | 2.27 |
| GGAACGAGGGCAAGTGGATAGCAGAGTTTGATGG | 0.68 | 0.618 | -0.0905 | 0.0624 | -0.475 | 1.36 | 1.21 | 1.21 | -0.127 | 0.598 | 3.83 | 2.95 | 0.27 | 0.066 | 0.34 | 0.612 | 0.421 | 0.505 | -0.0317 | 2.65 |
| ACCGACAGGTGATGAAGGTAACTCAGGCTATCAT | -0.0834 | -0.243 | -0.257 | -0.498 | -0.393 | 0.179 | 0.492 | -0.102 | -0.173 | -0.00846 | 0.339 | 0.157 | 0.484 | 0.654 | 0.0692 | -0.165 | -0.395 | 0.291 | 0.18 | 0.0834 |
| CTACCAAGGTGAACAAGGTCGCTGATTACTATTC | 1.1 | 1.05 | -0.405 | 1.37 | -0.68 | 2.38 | 1.17 | 1.36 | -0.0103 | 0.78 | 2.41 | 2.81 | 0.217 | 0.423 | 0.663 | 1.7 | 0.349 | 1.89 | -0.144 | 2.17 |
| AGTCAAAGTTGACTAGGTAACGTAAGATTCAGCT | -0.527 | -0.187 | -0.527 | -0.137 | -0.608 | 1.41 | 2.01 | 2.7 | 0.453 | 1.91 | 1.93 | 2.8 | 0.549 | 0.744 | -0.383 | -0.11 | -0.595 | 0.0496 | -0.0612 | 1.13 |
| AATACAGGGTCACTAGGCCAGGGTAGGTACGAAT | 5.78 | 4.57 | 1.02 | 3.79 | 0.895 | 5.76 | 7.68 | 6.2 | 3.37 | 5.35 | 3.28 | 6 | 2.53 | 1.9 | 2.35 | 3.05 | 0.325 | 3.76 | 1.02 | 4.23 |
| CGTCAAAGTTCAAGGTAAGGTAACAGAAAGCAGC | 6.16 | 5.4 | 2.37 | 3.29 | 0.542 | 4.69 | 4.19 | 4.91 | 1.78 | 3.67 | 0.198 | 2.04 | 0.246 | 0.255 | 1.61 | 4.03 | 1.72 | 3.78 | 1.28 | 5.22 |
| CAAACTAGGTCAAAGGCCAAAGTCGAGCCAACCA | 5.15 | 3.93 | 0.637 | 3.08 | -0.153 | 6.63 | 11.3 | 9.98 | 9.75 | 10.9 | 7.91 | 8.52 | 1.47 | 0.202 | 1.73 | 2.9 | 0.159 | 4.68 | 0.255 | 4.31 |
| CCTACTGGGCCATTCAGACGTCATTGATCATATG | -0.301 | -0.532 | -0.873 | -0.449 | -0.437 | 0.168 | 0.616 | 0.206 | 0.0211 | 0.147 | 4.26 | 3.42 | 0.223 | 0.732 | -0.0853 | -0.71 | -0.506 | -0.696 | -0.0635 | -0.11 |
